Screens: PubChem BioAssay, several laboratories
In the library only some 3.9% were active in any assay of this set; here they are far more common.
GDH-TPI inh: inhibits GDH-TPI coupling enzymes, artifact for Mtb FBA screen. GDH-TPI coupled enzyme counterscreen, NADH absorbance. inhibition, % at 4.8 µM. 360,000 compounds, 1.2% hits. AID 588335;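 note: 0% = DMSO wells and 100% = wells lacking the enzyme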
BH1578 lux ind: induces V. cholerae light production without autoinducers | V. cholerae BH1578 lux reporter, luminescence, 6 h | activation, % at 18.7 µM | AID 588436 | 350,000 compounds, 0.16% hits; in the data active = activation mostly above about 9.7%, no sharp cut-off
Mtb FBA inh: Mtb fructose-bisphosphate aldolase inhibition. P9WQA3. purified M. tuberculosis FBA, fluorescence read-out. inhibition, % at 1 µM. 360,000 compounds, 2.3% hits. AID 588726; in the data active = inhibition above about 27%;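 note: 0% = vehicle and 100% = reference inhibitor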
Target sequence (P9WQA3 whole entry, looked up): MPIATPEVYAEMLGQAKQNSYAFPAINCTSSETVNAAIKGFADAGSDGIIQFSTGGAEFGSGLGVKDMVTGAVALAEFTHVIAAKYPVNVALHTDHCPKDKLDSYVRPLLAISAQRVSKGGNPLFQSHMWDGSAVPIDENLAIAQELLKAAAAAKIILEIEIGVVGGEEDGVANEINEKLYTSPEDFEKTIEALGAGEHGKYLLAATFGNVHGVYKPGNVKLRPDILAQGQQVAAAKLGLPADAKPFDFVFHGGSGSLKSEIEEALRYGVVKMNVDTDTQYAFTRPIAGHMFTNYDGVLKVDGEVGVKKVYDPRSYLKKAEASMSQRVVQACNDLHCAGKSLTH
CCHF vOTU inh: blocks the CCHF virus ovarian tumor domain protease; AID 651958; CCHFV vOTU protease, Pep-AMC fluorescence; 370,000 compounds, 0.55% hits; inhibition, % at 11.5 µM; note: 0% = vehicle wells with enzyme and 100% = no enzyme wells
Starred values were filed as active, the others as inactive; i = inactive; x = no result given; + = active, no number; ! = a repeat was not active. Cut-off read from the data, not from the text of the source, unless noted: active = inhibition above about 30%; inactive = the rest.

SMILES	GDH-TPI inh	BH1578 lux ind	Mtb FBA inh	CCHF vOTU inh
CCCCC(=O)Nc1ccc(C(=O)NNC(=S)NC(=O)c2ccco2)cc1	44*	-1	-1	-1
COc1ccc(-c2cc3nc(C)n(N)c(=O)c3s2)cc1	32*	i	+	-99
Cc1cc(-c2ccccc2)nc2oc3c(c12)NC(=O)CN(c1ccccc1)C3=O	10	-1	5	-9
O=C(CC1SC(=O)NC1=O)Oc1ccc(/C=N/NC(=O)c2ccccc2O)cc1 (centres undefined)	42*	0	3	3
N#Cc1c(N)n(CCc2ccc(F)cc2)c2nc3ccccc3nc12	-3	i	151*	-176
CCC(CC)C(=O)N1N=C(c2ccc(NS(C)(=O)=O)cc2)CC1c1ccc(C)cc1 (centres undefined)	29	0	+	-88
COc1ccccc1-n1c(SCC(=O)N2CCOCC2)nc2ccccc2c1=O	1	-1	0	8
Cc1ccc2c(c1)Cc1nc3ccccc3nc1-2	8	0	57*	-66
Cc1ccc(NC(=O)N2CCN(c3ncccc3C(F)(F)F)CC2)cc1	13	-1	1	-5
N=c1c(C(=O)NCC2CCCO2)cc2c(=O)n3ccccc3nc2n1C1CCCC1 (centres undefined)	-1	0	+	-234
Cc1cccc(Nc2ncc3c(n2)CC(C)CC3=O)c1 (centres undefined)	36*	1	4	9
BrC(/C=N/Nc1nc(N2CCOCC2)nc(N2CCOCC2)n1)=C/c1ccccc1	41*	i	2	16
COc1ccc(CNC(=O)Nc2ccc3c(c2)c(=O)n(C)n3Cc2cccc(C(F)(F)F)c2)cc1	6	i	128*	-83
O=C(Nc1ccnn1C1CCN(C2CCC2)CC1)c1ccccc1	0	i	-1	6
C=CCOc1ccc(/C=N/NC(=O)c2cc3c(OC)cc(OC)cc3[nH]2)cc1	32*	-2	9	4
CN(C)c1ccc(P(=O)(OC2CCCCC2)C(O)c2cccnc2)cc1 (centres undefined)	-4	-3	0	-1
CCCCNS(=O)(=O)c1ccc2nc(-c3cccnc3)cc(C(=O)NCCOC)c2c1	32*	-1	1	0
COc1cc(C#Cc2ccc3cc(CCO)oc(=O)c3c2)cc(OC)c1	36*	-1	23	23
Cn1c(=O)c2c(nc(-c3ccc(N(CCCl)CCCl)cc3)n2C)n(C)c1=O	39*	i	+	-232
CN(C)S(=O)(=O)Oc1ccc(Cl)cc1C(=O)Nc1ccc(F)cc1F	-5	i	4	8
CC(=NC1CC1)C1=C(O)c2ccccc2C1=O	38*	-3	0	3
CN1C(=O)NC(c2cccc([N+](=O)[O-])c2)C2=C1CC(C)(C)CC2=O (centres undefined)	-4	1	-2	-10
O=C(N/N=C/c1ccc2c(c1)OCO2)/C(=C/c1ccc2c(c1)OCO2)NC(=O)c1ccccc1	55*	-1	0	6
Nc1ccn([C@@H]2O[C@H](C(=O)Nc3ccc(C(=O)N4CCCCC4)cc3)[C@@H](O)[C@H]2O)c(=O)n1	x	x	2	-10
Cc1[nH]c(=S)c(C#N)c(C)c1Cc1ccccc1	9	-1	1	-12
SMILES	GDH-TPI inh	BH1578 lux ind	Mtb FBA inh	CCHF vOTU inh
Cc1c(O)ccc(C(=O)COc2ccccc2F)c1O	22	x	2	26
CCCC(C)c1nnc(NC(=O)C(=O)OCC)s1 (centres undefined)	2	0	1	-9
O=C(NCc1ccco1)/C(=C/C=C\c1ccccc1)NC(=O)c1ccc(Br)o1	35*	1	-9	4
COc1ccc(-c2cc(-c3ccccc3)nc3ncnn23)cc1	25	0	+	-227
CN(C(=O)c1ccccn1)c1nnc(-c2cnccn2)s1	8	-1	2	4
Cc1cc(-n2c(C)cc(C(=O)CSc3nc4ccccc4c(=O)n3Cc3ccco3)c2C)no1	9	-3	-2	-7
COc1cccc(-c2c(NC(C)=O)n(C)c3ccccc3c2=O)c1	11	1	3	-6
Cc1ccc(N2C(=O)NC(=O)/C(=C/c3ccc(OC(=O)c4cccs4)cc3)C2=O)cc1	4	i	-5	3
O=[N+]([O-])c1cccc(COc2ncnc3cc([N+](=O)[O-])ccc23)c1	35*	0	3	-8
C/C=C(/C)C(=O)OC(C)(C)[C@@H]1Cc2c(ccc3ccc(=O)oc23)O1	8	0	+	-57
Cc1ccc(OC2CCN(C(=O)[C@H]3O[C@@H](n4ccc(N)nc4=O)[C@H](O)[C@@H]3O)CC2)cc1	x	x	0	0
CCOc1ccc2c(C)cc(=O)oc2c1OCC	12	i	10	-13
O=C1NCCN(Cc2c(F)cccc2Cl)C1CC(=O)N1CCCO1 (centres undefined)	-1	0	6	-11
CCC1=[N+](CC(=O)c2ccc(C)cc2)CCn2cccc21	35*	i	3	-3
Cc1c(CCC(=O)O)c(=O)n2c([nH]c3ccccc32)c1C#N	9	0	+	-91
N#CC(c1ccccc1)C1CCN(Cc2ccccc2)CC1 (centres undefined)	9	0	1	-1
COc1ccc2oc(=N)c(C(=O)NCc3ccccc3)cc2c1	3	i	14	-23
COC(=O)c1ccccc1-c1ccc(/C=N/Nc2nc(N3CCCC3)nc(N3CCCC3)n2)o1	61*	0	23	-9
COc1ccc(OCc2nnc3n2N=C(c2ccc(C)cc2)CS3)cc1	0	+	3	11
N=C1C(c2nc3ccccc3s2)=C(O)CN1NC(=O)c1ccco1	47*	i	8	17
COCCNC(=O)c1cc2c(=O)n3cccc(C)c3nc2n1C	9	0	19	-23
CCOc1cc(/C=N/NC(=O)CCc2n[nH]c(=O)[nH]c2=O)ccc1O	19	0	-2	2
CC(=O)Nc1nnc(/C=C/c2cccc([N+](=O)[O-])c2)s1	-4	0	1	5
Cc1ccc(Nc2nc3ccccc3nc2Nc2c(C)n(C)n(-c3ccccc3)c2=O)cc1	4	i	0	-1
N=c1c(C(=O)NCCc2ccccc2)cc2c(=O)n3ccccc3nc2n1CC1CCCO1 (centres undefined)	10	0	+	-382
SMILES	GDH-TPI inh	BH1578 lux ind	Mtb FBA inh	CCHF vOTU inh
CNc1oc(-c2ccccc2Cl)nc1C#N	8	-2	12	7
N#Cc1nc(Cc2ccccc2)oc1N1CCCC1	-3	-2	2	-3
COc1cccc2cc(-c3nc4ccccc4[nH]3)c(=O)oc12	31*	-1	2	9
CCOc1ccccc1N(CC(=O)NC1CCCC1)C(=O)CCCC(=O)Nc1ccccn1	11	i	2	-3
CCOc1ccc(/C=C(\C#N)C(=O)Nc2ccccn2)cc1	38*	i	1	12
CCOCCCNC(=O)c1cn(C)c(=O)c2cc(OC)c(OC)cc12	0	-1	3	17
O=C1CCCC2=C1C1(CCCCC1)N=C(Nc1nc3ccccc3o1)N2	51*	-7	-6	-18
CN(/N=C/c1cc(Cl)cc(Cl)c1O)c1c(Cl)cccc1[N+](=O)[O-]	37*	0	-4	-4
COc1ccc(C(=O)OC(C)CN2CCOCC2)cc1OC (centres undefined)	5	-2	121*	4
